Prx2 Sm inh: inhibitors of Schistosoma mansoni peroxiredoxin 2 | S. mansoni Prx2 activity coupled to TGR/GSH (TGR is thioredoxin glutathione reductase), NADPH fluorescence loss, qHTS | Potency, µM | AID 448 | 65,000 compounds, 0.07% hits
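Prx2 activity was followed as the loss of NADPH fluorescence (ex 365/em 450 nm), read every 30 sec for 8 min after H2O2 start. The enzyme mix (50 nM Prx2, 25 nM TGR, GSH, NADPH; pH 7.4 phosphate buffer) was incubated with compound for 15 min at room temperature first.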
AmpC nodet inh: AmpC beta-lactamase inhibition, detergent-free assay; 71,000 compounds, 1.8% hits; Potency, µM (top dose mostly 28.7 µM), for the others: at the top dose activity change, negative = inhibition; AmpC nitrocefin hydrolysis, absorbance 480 nm, no detergent; P00811; AID 585; also: % of control where 0% means no effect
Target sequence (P00811 whole entry, looked up): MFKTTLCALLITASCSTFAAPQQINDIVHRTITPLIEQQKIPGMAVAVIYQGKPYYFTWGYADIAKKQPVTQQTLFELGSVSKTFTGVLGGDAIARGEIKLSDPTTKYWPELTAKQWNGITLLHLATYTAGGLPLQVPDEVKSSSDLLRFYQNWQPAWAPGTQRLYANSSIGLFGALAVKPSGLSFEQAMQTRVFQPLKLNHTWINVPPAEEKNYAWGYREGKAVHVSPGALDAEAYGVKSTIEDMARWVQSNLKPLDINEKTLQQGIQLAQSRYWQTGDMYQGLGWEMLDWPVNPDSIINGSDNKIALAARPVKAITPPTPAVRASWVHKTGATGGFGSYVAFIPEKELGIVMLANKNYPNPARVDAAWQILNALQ
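Enzyme, pH 7.0 phosphate. Compound titrations were pre-incubated with AmpC for 15 min at room temperature before nitrocefin (stock 800 uM) addition; product formation was recorded at 480 nm every 20 s for 4 min.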
Anthrax LT inh: blocks cellular internalization of anthrax lethal toxin; Cells, anthrax lethal toxin internalization, FRET ratio (460/530); Potency, µM (titrated, usually from 40 µM), for inactives: at the highest dose activity change, negative = inhibition, usual class: inhibitors; 70,000 compounds, 0.67% hits; also: % is scaled to controls: 0 for no effect and ±100 for the full control effect; nearly all actives have a fitted effect of over 50% in size
AmpC det inh: AmpC beta-lactamase inhibition, detergent assay; purified AmpC, nitrocefin hydrolysis with detergent; Potency, µM (titrated, usually from 28.7 µM), inactives show top-dose activity change, negative = inhibition; 71,000 compounds, 0.09% hits; AID 584; active = well fitted curve in the direction sought with a large enough effect; inconclusive = small, poorly fitted or top-dose-only effect; also: % is scaled to controls: 0 for no effect and ±100 for the full control effect
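E. coli AmpC (5.3 nM) in 20 mM phosphate pH 7.0 with 0.01% Triton X-100, preincubated 15 min RT with compound; nitrocefin (2 uL of 800 uM stock) hydrolysis followed by 480 nm absorbance every 20 s over 4 min.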
Active calls of the source: *; ? = inconclusive; . = not tested or not shown; ! = repeats disagree; [ ] = remark or other dose. Most compounds without a hit are left out; they make up all but 2.4% or so of the library. Unless noted, calls follow the shape of the full dose curve. Potency is read from the fitted curve at half-maximal effect.

SMILES	Prx2 Sm inh	AmpC nodet inh	Anthrax LT inh	AmpC det inh
O=C1c2cccnc2C(=O)N1c1cccc(-c2nc3ccccc3o2)c1	>57	44%	-6%	-1%
O=C(O)c1cccc(N=Nc2c(S(=O)(=O)O)ccc3c2C(=O)c2ccccc2C3=O)c1O	>57	-26%[5.75 µM]	-2%[8 µM]	-9%[5.75 µM]
CCOC(=O)CCc1c(C)c2ccc(OCc3nn[nH]n3)cc2oc1=O	>57	1%	?	0%
CC(C)Cc1nnc(NS(=O)(=O)c2ccc(Cl)cc2)s1	>57	4µM*[single pt active]	-14%	25%
O=C1c2ccccc2C(Nc2ccccc2F)N1c1cccnc1 (stereo unspecified)	>57	4µM*[single pt active]	0%	13%
O=C(Cn1nc(Cc2cccnc2)c2ccccc2c1=O)NCCCN1CCCC1=O	>57	4%	-9%	8%
COc1ccc2c3c1O[C@@H]1C(=O)CC[C@@]4(O)[C@@H](C2)N(CC2CC2)CC[C@]314	>57	12%	-3%	0%
CCOc1ccc(C2CC(c3cccc(OC)c3)Nc3nc(N)nn32)cc1 (stereo unspecified)	>57	80%	-5%	10%
Cn1c(C(=O)NCCc2c[nH]c3ccccc23)cc2sccc21	>57	-6%	?	12%
CCN(CC)CCn1c(-c2ccccc2)nc2c(N3CCOCC3)nc(C)nc21	.	33%	8%	8%
Cc1c(Cl)cccc1NC(=O)c1cc(-c2ccc(O)cc2)on1	>57	13µM*[single pt active]	?	3%
O=c1c(-c2ccc(Cl)cc2)coc2c(CN3CCOCC3)c(O)ccc12	.	-5%	6.3µM*	9%
CC(=O)NCCn1c(SCC#N)nc2ccccc2c1=O	>57	6%	?	1%
COCCn1c(=O)c(C)nc2cnc(N3CCN(C)CC3)nc21	>57	-7%	4%	-2%
Cc1cccc(NC(=O)Nc2ccc(C#N)cc2)n1	>57	0%	-7%	3%
O=C(CC(=O)c1cc(Cl)ccc1O)c1ccccc1	.	-2%	7.9µM*	8%
C=CC1=C(C)C2=NC1=CC1=NC(=CC3=NC(=CC4=NC(=C2)C(C)=C4CCC(=O)O)C(CCC(=O)O)=C3C)C(C=C)=C1C.[Zn]	>57	78%	16µM*	-12%
CCn1c(SCc2ccc(OC)cc2)nnc1-c1ccncc1	>57	58%	13µM*	-5%
CN(C)c1oc(-c2ccccc2Cl)nc1C#N	.	1%	1%	-6%
O=C(NCc1cccnc1)c1cnn2ccccc12	>57	4µM*	0%	14%
Oc1ccc(Cl)cc1Sc1cc(Cl)ccc1O	>57	-12%[5.75 µM]	5µM*!	-3%[5.75 µM]
O=C1C(Cl)=C(NC2CCc3ccccc32)C(=O)c2ncccc21 (stereo unspecified)	.	49%	?	11%
CCCCCCCC/C=C\CCCCCCCC(=O)NCCc1ccc(O)c(O)c1	>57	10µM*	?	-8%
CC(C)(C)c1ccc(O)c(CN(Cc2c(O)ccc3ccccc23)C2CCCCC2)c1	>57	7%[5.75 µM]	?	-2%[5.75 µM]
Oc1cc(O)cc(/C=C\c2ccc(O)c(O)c2)c1	>57	-23%	3%	-4%
SMILES	Prx2 Sm inh	AmpC nodet inh	Anthrax LT inh	AmpC det inh
CCOC(=O)N/N=C1/C[C@@H](O)[C@@H](O)[C@@H]2[C@@H]3C(=O)N(CC)C(=O)[C@H]3CC[C@@H]12	.	.	0%[8 µM]	.
CN(CCNC(=O)c1cn(C)c2ccc(S(=O)(=O)N(C)C)cc2c1=O)CCc1ccccc1	>57	4µM*[single pt active]	-13%	14%
COc1ccc(CNc2oc(-c3ccccc3)nc2C#N)cc1	>57	4µM*[single pt active]	-2%	15%
Cc1cc(NS(=O)(=O)c2ccc(NC(=O)COc3ccccc3C(C)C)cc2)no1	>57	4µM*[single pt active]	-15%	6%
CC1(C(=O)NCc2cccnc2)CCC(=O)N1Cc1cccs1 (stereo unspecified)	>57	4µM*[single pt active]	0%	14%
CSc1ccccc1NC(=O)c1ccncc1	>57	5%	-2%	1%
C=CCC1C=CC(Oc2ccc(OC)cc2)C(COC(=O)c2ccc(Br)cc2)O1 (stereo unspecified)	.	.	-13%[8 µM]	.
O=C(N/N=C1/C[C@@H](O)[C@@H](O)[C@@H]2[C@@H]3C(=O)N(C4CCCCC4)C(=O)[C@H]3CC[C@H]12)OCc1ccccc1	.	.	13%[8 µM]	.
Cc1cc(NC(=O)CSc2c3c(nc4ccccc24)CCC3)no1	>57	4µM*[single pt active]	?	12%
